# Active and inactive are the calls of the source.
# Experiments:
# [1] = test system: Plasmodium falciparum Sir2 (PF13_0152, Sir2A); test: pfSir2 binders on small-molecule microarrays, primary screen, biochemical, small-molecule microarray, 635 nm fluorescence (AID 1098); settings: small-molecule microarray binding, fluorescence 635 nm; higher = more signal;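 further: score merges spot fluorescence intensity with its signal-to-noise ratio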
# [2] = small-molecule microarray binders of probe aDKK1, primary screen, biochemical, biotinylated probe, 635/667 nm fluorescence (AID 1099); settings: higher = more signal;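 further: score merges 667nm spot fluorescence with signal to noise across triplicate slides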
# [3] = small-molecule microarray binders of probe aCHRDL2, primary screen, biochemical, biotinylated probe, 635/667 nm fluorescence (AID 1100); settings: higher = more signal
# [4] = splicing luciferase reporter signal modulators, primary screen, spliceosome inhibition project, cell-based, HEK293, splice +/- reporter (AID 1101); settings: luminescence, 24 h, higher = more signal, called active from +8 up or from −8 down;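 further: HEK293 cells carrying a splicing-competent luciferase reporter gene; test concentration not given here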
# [5] = biological target: Fibroblast growth factor 10 (Homo sapiens) (UniProt O15520); test: FGF10 binders on small-molecule microarrays, primary screen, biochemical, small-molecule microarray, 635 nm fluorescence (AID 1102); settings: FGF10 binding, fluorescence 635 nm, higher = more signal
# [6] = test system: glycogen synthase kinase-3 (GSK3A per assay name; protocol says GSK3B); test: GSK3 binders on small-molecule microarrays, primary screen, biochemical, small-molecule microarray, 635 nm fluorescence, GSK3A (AID 1103); settings: small-molecule microarray binding, fluorescence 635 nm; higher = more signal; further: the record names both GSK3A and GSK3B
# [7] = biological target: Epidermal growth factor receptor (Homo sapiens) (UniProt P00533); test: EGFR binders on small-molecule microarrays, primary screen, biochemical, small-molecule microarray, 635 nm fluorescence (AID 1104); settings: EGFR binding, higher = more signal;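 further: score merges 667 nm emission intensity with spot signal to noise over triplicate slides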
# [8] = biological target: Follistatin-related protein 3 (Homo sapiens) (UniProt O95633); test: FSTL3 binders on small-molecule microarrays, primary screen, biochemical, small-molecule microarray, 635 nm fluorescence (AID 1105); settings: FSTL3 binding, higher = more signal;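 further: score merges emission near 667 nm and signal to noise per printed spot across three slides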
# [9] = biological target: Dickkopf-related protein 1 (Homo sapiens) (UniProt O94907); test: DKK1 binders on small-molecule microarrays, primary screen, biochemical, small-molecule microarray, 635 nm fluorescence scan (AID 1106); settings: DKK1 binding, higher = more signal;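 further: score merges emission near 667 nm with signal to noise over three replicate slides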
# [10] = test system: Inhibin beta A chain (activin A); test: INHBA (activin A) binders on microarrays, primary screen, biochemical, small-molecule microarray, 635 nm fluorescence scan (AID 1107); settings: small-molecule microarray binding, higher = more signal;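 further: mouse activin A protein probed at 4.33 µg/mL on printed slides; score merges bound-protein fluorescence near 667 nm with spot signal-to-noise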
# [11] = test system: Human papillomavirus type 1a protein E7 (residues 44-93); test: HPV1a E7 fragment binders on microarrays, primary screen, biochemical, small-molecule microarray, residues 44-93, 635 nm fluorescence (AID 1108); settings: small-molecule microarray binding, fluorescence 635 nm; higher = more signal;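 further: E7 fragment applied at 1 µg/mL in TBST for 1 h at 4 C; score combines spot fluorescence with its signal to noise ratio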
# [12] = modulators of HCV replicon luciferase signal, primary screen, HCV replication inhibitor project, Huh7 cells, luciferase reporter (AID 1109); settings: 48 h, higher = more signal;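 further: huh7 hepatoma cells harbouring a luciferase neomycin HCV replicon reporter; luciferase luminescence as measure of HCV replicon replication; test concentration not given here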
# [13] = biological target: Left-right determination factor 2 (Homo sapiens) (UniProt O00292); test: LEFTY2 binders on small-molecule microarrays, primary screen, biochemical, small-molecule microarray, 635 nm fluorescence scan (AID 1110); settings: LEFTY2 binding, higher = more signal
# [14] = biological target: Calmodulin-1 (Homo sapiens) (UniProt P0DP23); test: CALM1 binders on microarrays, EGTA buffer, profiling panel, biochemical, small-molecule microarray, Cy5-labelled CALM1 (AID 1111); settings: Cy5-CALM1 binding fluorescence, higher = more signal;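 further: labelled calmodulin applied in Tris saline Tween buffer holding calcium plus EGTA and DTT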
# [15] = biological target: Calmodulin-1 (Homo sapiens) (UniProt P0DP23); test: calcium-bound CALM1 binders on microarrays, profiling panel, artefact control for SMM control-protein annotation, biochemical, small-molecule microarray, Cy5-labelled CALM1, plus calcium (AID 1112); settings: Cy5-CALM1 binding fluorescence, higher = more signal;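 further: score merges spot fluorescence with signal to noise from triplicate slides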
# [16] = small-molecule microarray binders of probe aWnt5a, primary screen, biochemical, biotinylated probe, 635/667 nm fluorescence (AID 1113); settings: higher = more signal;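 further: score merges 667 nm fluorescence intensity with signal-to-noise per printed feature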
# [17] = small-molecule microarray binders of probe aShh, primary screen, biochemical, biotinylated probe, 635/667 nm fluorescence (AID 1114); settings: higher = more signal;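 further: probe is biotin-labelled aShh protein from a stem cell growth factor screen; measures binding of labelled protein to compounds printed on the slide; score merges feature fluorescence at 667 nm with signal-to-noise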
# [18] = small-molecule microarray binders of probe aNog, primary screen, biochemical, biotinylated probe, 635/667 nm fluorescence (AID 1115); settings: higher = more signal;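 further: probe is biotinylated aNog protein used at 0.15 µg/mL for 1 h at 4 C; z-score combines 667 nm fluorescence of each spot with its signal to noise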
# [19] = biological target: Torsin-1A-interacting protein 1 (Homo sapiens) (UniProt Q5JTV8); test: LAP1 binders from COS7 cell lysate, primary screen, small-molecule microarray, 635/667 nm fluorescence (AID 1116); settings: COS7-hLAP1 lysate binding, 635 nm fluorescence, higher = more signal
# [20] = biological target: Alpha-bungarotoxin (Bungarus multicinctus) (UniProt P60615); test: alpha-bungarotoxin binders on microarray, profiling panel, artefact control for SMM control protein annotation, biochemical, small-molecule microarray, Alexa647 label, 635/667 nm fluorescence (AID 1117); settings: alpha-BTX-A647 binding fluorescence, higher = more signal
# Alpha-bungarotoxin (Bungarus multicinctus), sequence (P60615 whole entry, looked up): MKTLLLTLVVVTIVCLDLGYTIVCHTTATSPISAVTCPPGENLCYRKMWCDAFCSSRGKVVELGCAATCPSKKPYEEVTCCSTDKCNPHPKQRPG
# Torsin-1A-interacting protein 1 (Homo sapiens), sequence (Q5JTV8 whole entry, looked up): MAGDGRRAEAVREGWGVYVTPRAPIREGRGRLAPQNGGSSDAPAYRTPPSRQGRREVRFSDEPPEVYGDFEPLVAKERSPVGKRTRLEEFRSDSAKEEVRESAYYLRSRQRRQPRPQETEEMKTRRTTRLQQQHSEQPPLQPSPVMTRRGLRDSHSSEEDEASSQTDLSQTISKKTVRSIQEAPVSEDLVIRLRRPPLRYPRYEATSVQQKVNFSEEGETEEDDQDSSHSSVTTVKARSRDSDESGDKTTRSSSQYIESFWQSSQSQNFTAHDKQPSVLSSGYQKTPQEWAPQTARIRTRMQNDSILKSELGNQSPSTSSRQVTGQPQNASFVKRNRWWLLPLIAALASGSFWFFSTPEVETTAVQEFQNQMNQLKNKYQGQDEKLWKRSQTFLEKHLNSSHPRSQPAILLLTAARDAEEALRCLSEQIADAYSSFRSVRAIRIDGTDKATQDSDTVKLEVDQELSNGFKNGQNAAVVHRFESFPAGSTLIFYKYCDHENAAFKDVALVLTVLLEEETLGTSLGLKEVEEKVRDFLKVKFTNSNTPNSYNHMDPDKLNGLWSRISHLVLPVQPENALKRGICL
# Left-right determination factor 2 (Homo sapiens), sequence (O00292 whole entry, looked up): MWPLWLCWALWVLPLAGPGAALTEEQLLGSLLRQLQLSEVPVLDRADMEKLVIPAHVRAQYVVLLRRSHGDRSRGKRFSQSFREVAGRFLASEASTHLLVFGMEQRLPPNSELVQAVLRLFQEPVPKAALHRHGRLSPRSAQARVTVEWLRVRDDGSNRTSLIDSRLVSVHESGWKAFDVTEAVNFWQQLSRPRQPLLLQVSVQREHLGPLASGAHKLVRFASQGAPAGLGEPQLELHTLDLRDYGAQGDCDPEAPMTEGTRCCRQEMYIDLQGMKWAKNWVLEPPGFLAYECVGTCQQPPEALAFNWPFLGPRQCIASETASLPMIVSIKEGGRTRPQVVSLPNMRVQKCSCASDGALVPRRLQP
# Dickkopf-related protein 1 (Homo sapiens), sequence (O94907 whole entry, looked up): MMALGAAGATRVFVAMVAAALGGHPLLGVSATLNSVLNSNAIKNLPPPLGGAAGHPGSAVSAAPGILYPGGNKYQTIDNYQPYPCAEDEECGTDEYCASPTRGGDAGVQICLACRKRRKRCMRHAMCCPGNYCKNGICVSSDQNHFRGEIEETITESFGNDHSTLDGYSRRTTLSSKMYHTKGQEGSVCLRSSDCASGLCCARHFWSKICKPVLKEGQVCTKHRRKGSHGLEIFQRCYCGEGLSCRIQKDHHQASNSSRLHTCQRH
# Follistatin-related protein 3 (Homo sapiens), sequence (O95633 whole entry, looked up): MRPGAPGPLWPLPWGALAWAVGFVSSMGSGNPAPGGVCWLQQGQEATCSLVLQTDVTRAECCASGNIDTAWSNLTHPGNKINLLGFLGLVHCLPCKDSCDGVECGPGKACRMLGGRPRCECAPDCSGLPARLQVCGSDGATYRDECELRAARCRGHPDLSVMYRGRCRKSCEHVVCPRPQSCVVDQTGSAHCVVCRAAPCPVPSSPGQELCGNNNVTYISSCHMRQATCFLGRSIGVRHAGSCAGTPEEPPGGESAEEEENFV
# Fibroblast growth factor 10 (Homo sapiens), sequence (O15520 whole entry, looked up): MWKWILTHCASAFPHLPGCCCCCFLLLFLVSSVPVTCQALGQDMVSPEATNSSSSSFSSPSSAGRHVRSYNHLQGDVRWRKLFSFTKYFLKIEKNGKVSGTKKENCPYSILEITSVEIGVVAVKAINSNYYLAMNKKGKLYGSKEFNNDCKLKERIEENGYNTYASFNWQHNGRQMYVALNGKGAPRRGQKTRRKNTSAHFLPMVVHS
# Epidermal growth factor receptor (Homo sapiens), sequence (P00533 whole entry, looked up): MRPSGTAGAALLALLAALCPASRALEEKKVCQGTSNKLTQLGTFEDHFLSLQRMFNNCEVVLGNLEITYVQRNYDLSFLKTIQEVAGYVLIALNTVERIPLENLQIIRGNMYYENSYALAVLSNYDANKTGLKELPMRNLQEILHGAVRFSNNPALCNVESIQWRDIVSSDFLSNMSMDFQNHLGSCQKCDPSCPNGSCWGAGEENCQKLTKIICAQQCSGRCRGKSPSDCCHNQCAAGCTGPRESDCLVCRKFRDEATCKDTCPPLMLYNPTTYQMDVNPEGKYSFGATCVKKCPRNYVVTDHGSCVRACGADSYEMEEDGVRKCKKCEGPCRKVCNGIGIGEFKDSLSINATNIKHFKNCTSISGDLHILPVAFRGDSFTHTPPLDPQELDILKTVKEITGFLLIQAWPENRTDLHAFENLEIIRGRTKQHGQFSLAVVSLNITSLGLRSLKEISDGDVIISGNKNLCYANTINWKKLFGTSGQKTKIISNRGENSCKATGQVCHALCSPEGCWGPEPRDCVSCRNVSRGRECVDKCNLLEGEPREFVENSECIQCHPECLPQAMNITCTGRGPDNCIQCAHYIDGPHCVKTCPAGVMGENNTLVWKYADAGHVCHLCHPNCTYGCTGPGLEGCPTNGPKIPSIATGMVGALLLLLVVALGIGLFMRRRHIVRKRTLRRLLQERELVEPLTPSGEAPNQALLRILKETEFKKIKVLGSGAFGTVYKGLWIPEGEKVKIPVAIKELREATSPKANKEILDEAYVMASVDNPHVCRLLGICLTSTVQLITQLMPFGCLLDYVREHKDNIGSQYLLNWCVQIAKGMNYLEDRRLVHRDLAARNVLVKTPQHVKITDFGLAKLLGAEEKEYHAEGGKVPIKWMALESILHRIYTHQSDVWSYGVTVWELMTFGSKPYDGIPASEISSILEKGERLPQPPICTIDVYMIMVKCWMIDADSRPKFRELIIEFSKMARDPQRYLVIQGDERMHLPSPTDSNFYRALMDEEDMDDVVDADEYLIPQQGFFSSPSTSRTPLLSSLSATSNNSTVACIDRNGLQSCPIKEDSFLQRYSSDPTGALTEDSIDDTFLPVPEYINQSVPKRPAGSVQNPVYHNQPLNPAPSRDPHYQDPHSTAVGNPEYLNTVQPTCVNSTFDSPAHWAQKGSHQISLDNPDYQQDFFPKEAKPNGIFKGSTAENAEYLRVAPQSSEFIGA
Compound,composite z-score [1],composite z-score [2],composite z-score [3],z-score [4],composite z-score [5],composite z-score [6],composite z-score [7],composite z-score [8],composite z-score [9],composite z-score [10],composite z-score [11],z-score [12],composite z-score [13],composite z-score [14],composite z-score [15],composite z-score [16],composite z-score [17],composite z-score [18],composite z-score [19],composite z-score [20]
COc1ccc(C(=O)Nc2cccc(CN3C(=O)[C@]4(O[C@H](CCn5cc([C@H](O)c6ccccc6)nn5)[C@@H]([Si](C)(C)c5ccc(OC)cc5)[C@@H]4C)c4ccccc43)c2)cc1,0.758,0.224,0.265,-2.49 (inactive),0.26,-0.266,-0.339,0.31,-0.132,1.41,1.38,-5.19,0.126,-0.0002,-0.614,-0.13,-0.0793,0.189,0.361,1.09
CC1(C)C(=O)C(c2ccccc2)=C2CN3C(=O)N(CCc4ccccc4)C(=O)C3(Cc3ccc(F)cc3)C=C21 (stereo not given),0.251,1.19,1.24,-0.274 (inactive),-0.236,-0.556,-0.554,-0.0423,-1.11,0.958,0.754,-1.47,-1.24,1.11,0.725,0.317,0.717,1.8,0.551,0.273
COc1ccc(C(=O)Nc2cccc(CN3C(=O)[C@@]4(O[C@@H](CC(=O)N(CCO)Cc5ccccc5)[C@H]([Si](C)(C)c5ccc(OC)cc5)[C@H]4C)c4ccccc43)c2)cc1,1.4,-0.566,-0.0709,-2.23 (inactive),-0.0511,0.196,0.0627,0.823,0.26,0.636,1.18,-3.89,0.344,0.822,-0.0254,-0.187,-0.206,-0.38,1.12,0.681
CCOC(=O)C1=C[C@@H](C(C)(C)C)N(S(=O)(=O)c2ccc(C)cc2)[C@H]1c1ccc(C)cc1,0.772,0.46,0.517,-0.598 (inactive),1.3,0.995,0.78,1.26,0.541,0.516,0.974,-1.04,0.424,1.81,-0.0354,0.0479,-0.0709,1.27,0.229,1.11
CC(C)C[C@@H]1NC(=O)[C@@H]2C[C@H](C(=O)NCCCCCC[N+](C)(C)C)[C@H](c3cccc(OCCO)c3)N2C1=O,1.78,-0.294,0.512,-0.261 (inactive),0.225,0.221,-0.138,-0.168,0.449,0.327,1.31,-0.926,-0.184,-0.105,-0.744,-0.156,-0.0234,-0.249,0.369,0.446
C=CCC(OC(C)=O)[C@@H]1[C@@H](N(Cc2cccc3ccccc23)C(=O)c2cccc3ccccc23)c2cc(OCCCO)ccc2N1C(=O)c1ccc2ccccc2c1 (stereo not given in full),-0.131,0.0281,0.0611,-0.888 (inactive),0.523,-0.0993,0.187,0.423,0.226,1.41,0.475,-0.351,0.156,-0.0677,0.476,-0.0748,0.0494,0.185,0.184,0.0426

# From PubChem BioAssay
